Rows were chosen to be rich in hits. Some 6.1% of all compounds tested hit in one or more screens of this group.
D1 potentiator = Potentiators of Human D1 Dopamine Receptor: qHTS | D(1A) dopamine receptor (Homo sapiens), P21728 | HEK293 TREx D1 cells, calcium flux, dopamine EC20 potentiation | potentiation, % at 10 µM | hit rate 0.036% among 360,000 | AID 504651, 2011; in the data active means potentiation above about 30%; further: 0% is about no effect
D3 ag = qHTS of D3 Dopamine Receptor Agonist: qHTS | D(3) dopamine receptor (Homo sapiens), P35462 | D3R DiscoveRx beta-arrestin cells, luminescence, 90 min | max activation, % | hit rate 0.58% among 410,000; in the data active means max activation above about 30%; further: 0% is about no effect
Target sequence (P35462 whole entry, looked up): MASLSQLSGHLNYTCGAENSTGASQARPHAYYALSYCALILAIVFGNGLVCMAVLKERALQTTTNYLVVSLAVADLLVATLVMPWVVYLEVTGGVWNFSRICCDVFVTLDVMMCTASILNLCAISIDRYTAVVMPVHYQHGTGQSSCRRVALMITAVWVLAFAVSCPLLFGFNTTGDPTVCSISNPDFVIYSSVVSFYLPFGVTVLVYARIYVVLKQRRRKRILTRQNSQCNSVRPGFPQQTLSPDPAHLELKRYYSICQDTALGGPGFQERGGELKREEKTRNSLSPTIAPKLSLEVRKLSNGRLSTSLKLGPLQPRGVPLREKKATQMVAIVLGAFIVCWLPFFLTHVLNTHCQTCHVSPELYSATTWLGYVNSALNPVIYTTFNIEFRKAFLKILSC
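Cells at 1500/well, incubated overnight, then treated with pinned compounds (dopamine as control) for 90 min at 37 degrees C. DiscoveRx reagent added for 30 - 60 minutes at room temperature; luminescence read.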
D1 antagonist = Antagonist of Human D 1 Dopamine Receptor: qHTS. D(1A) dopamine receptor (Homo sapiens), P21728. AID 504652, 2011. hit rate 3.2% among 360,000. activity change, negative = inhibition, % at 10 µM. HEK293 TREx D1 cells, calcium flux, dopamine EC80; hits give low values; in the data active means activity change below about -30%; further: on the % scale 0 is the no-effect control and ±100 the full control effect
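Tetracycline-induced HEK293 T-REx cells with force-coupled D1 receptor were loaded with a no-wash calcium dye. Compound was added after a 10 s baseline and read kinetically for 180 s; EC80 dopamine was then added and calcium flux followed another 180 s.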
D1 agonist = Allosteric Agonists of the Human D1 Dopamine Receptor: qHTS | D(1A) dopamine receptor (Homo sapiens), P21728 | HEK293 T-REx D1 cells, calcium flux, agonist mode | activation, % at 2 µM | hit rate 1% among 360,000 | AID 504660, 2011; in the data active means activation above about 30%; further: 0% is about no effect
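Agonism was scored from calcium flux recorded over 180 s (1 read/s) after pintool compound addition, following a 10-cycle baseline. Cells were inducible force-coupled HEK293 TREx D1, plated overnight at 30 C and loaded with no-wash calcium dye.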
DRD3 antagonist = qHTS of D3 Dopamine Receptor Antagonist: qHTS; D(3) dopamine receptor (Homo sapiens), P35462; D3R cells, DiscoveRx beta-arrestin luminescence, antagonist mode; hits give low values; max response, negative = inhibition, %; hit rate 2.5% among 360,000; in the data active means max response below about -50%; inconclusive means no clear call, values can overlap the other calls; further: on the % scale 0 is the no-effect control and ±100 the full control effect
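Cells expressing the human receptor were seeded at 1500 cells/well, incubated overnight at 37 degrees C in 5% CO2, then exposed to library compounds with dopamine controls for 90 minutes at 37 degrees C before luminescent detection.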
* marks the source's active call; other numbers are inactive results; ? = inconclusive; / = not tested or not shown.

SMILES | D1 potentiator | D3 ag | D1 antagonist | D1 agonist | DRD3 antagonist
O=C(NCCNCc1ccc(F)cc1)c1ccco1 | 2 | -6 | 6 | 5 | -66*
Cc1ccc2nc(NC(=O)CSc3nccn3Cc3ccc(Cl)cc3)sc2c1 | -5 | 4 | 5 | 1 | /
Cc1ccc(NC(=O)COC(=O)CCc2c[nH]c3ccccc23)cc1 | / | -1 | / | / | 5
CN(C)C(CNC(=O)c1ccc(Cl)c(S(=O)(=O)N2CCCCCC2)c1)c1ccccc1 (stereo unspecified) | -5 | -25 | 10 | 10 | -81*
CCOc1ccc(/C(O)=C2/C(=O)C(=O)N(c3ncccn3)C2c2ccc(C)cc2)cc1 (stereo unspecified) | 0 | 31* | 6 | 3 | -21
O=C(CCN1CCN(c2ccccc2F)CC1)Nc1ccc(F)cc1 | -26 | 26 | -14 | 2 | -73*
O=C(O)c1ccc(CSc2nnnn2-c2ccc(F)cc2)cc1 | -9 | 5 | -31* | 0 | -8
Cc1cccc(C)c1NC(=O)CN(C)C(=O)CSCc1c(C)noc1C | -1 | 0 | 18 | 0 | -1
COc1ccc(CN2CCN(Cc3ccc4ccccc4c3)CC2)cc1OC | -11 | -49 | -1 | 7 | -76*
Cc1n[nH]c(C)c1S(=O)(=O)N1CCCC(C(=O)Nc2ccc(Cl)cc2)C1 (stereo unspecified) | 2 | -11 | 4 | 2 | /
O=C(NCc1cccnc1)Nc1ccc(Cl)c(Cl)c1 | -6 | -12 | -46* | 13 | -10
O=C(CCCOc1ccc(Cl)cc1Cl)N1CCc2ccccc2C1 | -5 | -14 | 0 | 33* | -4
Cc1ccc(CN2CCN(C(=O)c3ccco3)CC2)cc1 | -7 | 31* | -30* | -2 | 0
CC(=O)[C@@]1(O)CC[C@H]2[C@@H]3C[C@H](C)C4=CC(=O)C=C[C@]4(C)[C@@]3(F)[C@@H](O)C[C@@]21C | -6 | 6 | -59* | 2 | 0
CCOC(=O)N1CCN(C2CC(=O)N(c3ccc(C)cc3)C2=O)CC1 (stereo unspecified) | 3 | -11 | -4 | 5 | -63*
CCc1ccc(S(=O)(=O)NCc2ccc3c(c2)CCN3C(=O)c2ccc(C)cc2)cc1 | 0 | 4 | 0 | 0 | /
CCN(CC)CCNC(=O)c1ccc(NC(=O)c2ccc(COc3ccccc3)cc2)cc1 | -7 | 2 | 3 | 3 | -4
Cc1n[nH]c(C)c1CN(C)C(=O)C1CCC(=O)N(CCc2cccc(F)c2)C1 (stereo unspecified) | 1 | -3 | -33* | 4 | 1
Cc1cc(C)cc(OCC(=O)OCC(=O)c2cc(C)n(C3CC3)c2C)c1 | -7 | 12 | -30* | 5 | -5
C=CCOC(=O)Nc1snnc1C | 3 | -13 | 10 | 1 | -8
CC(=O)Nc1cc2c(nc1C)nc(C)n2Cc1ccc(Br)cc1 | 2 | -3 | -1 | 4 | -68*
COc1cccc(/C=N/NC(=O)CNC(=O)c2ccncc2)c1O | 0 | -1 | -41* | 2 | 23
CCc1ccc(CNC(=O)c2cc(=O)[nH]c3ccc(S(=O)(=O)N4CCCCC4)cc23)cc1 | 2 | 2 | -1 | -2 | /
COc1ccccc1CNC(=O)c1ccc(Cn2c(SCc3ccccc3)nc3cccnc32)cc1 | 0 | -19 | 0 | 20 | /
COc1ccc2cc3cc(C(=O)NCCCN4CCC(C)CC4)oc3nc2c1 | 9 | -15 | -14 | 0 | -58*
SMILES | D1 potentiator | D3 ag | D1 antagonist | D1 agonist | DRD3 antagonist
Cc1oc2cc3oc(=O)c(CCC(=O)N(C)CC(=O)O)c(C)c3cc2c1C | -2 | 3 | 3 | 2 | -67*
COc1ccc(NC(=O)C2CCN(C(=O)Nc3ccccc3)CC2)cc1S(=O)(=O)N(C)C | -10 | -22 | -17 | 3 | -67*
O=C(C[n+]1cc(-c2ccccc2)n2c1CCCCC2)c1ccc(Cl)cc1 | 0 | -12 | 21 | 3 | -13
COCCCNC(=O)C[C@H]1C[C@H](C(=O)N2CCOCC2)[C@@]2(C)c3[nH]c4cc(-c5ccco5)ccc4c3CCN2C1=O | / | 35* | / | / | 5
COc1ccc(C(=O)N/N=C/c2cn[nH]c2-c2ccc(OC)cc2OC)cc1 | -8 | -20 | -1 | 1 | -26
CCCN1C2CCCC1CC(NC(=O)c1ccccc1OC)C2 (stereo unspecified) | -4 | -24 | 20 | -3 | -23
O=C(CN1CCN(c2cccc(Cl)c2)CC1)Nc1ccc([N+](=O)[O-])cc1C(=O)Nc1ccccc1F | -2 | 19 | 1 | 1 | 69
C[C@@H](O)[C@H]1C(=O)N2C(C(=O)[O-])=C(SC3Cn4cnc[n+]4C3)[C@H](C)[C@H]12 (stereo partly specified) | / | -14 | / | / | /
CC(=O)Nc1ccc(S(=O)(=O)Nc2nc3ccccc3nc2-n2ccc(=NC(=O)c3ccccc3)cc2)cc1 | 7 | -13 | -1 | 16 | -10
CCOc1ccccc1/C=C/c1onc(C)c1S(=O)(=O)N1CCC(C(=O)N2CCCCC2)CC1 | 2 | -17 | 7 | 3 | /
COc1ccccc1C1CCN(Cc2ccc(Cl)c(Cl)c2)CC1 | -5 | -49 | -3 | 0 | -79*
Cc1ccc(NC(=O)C2=CC(c3ccc4c(c3)OCO4)=NS(=O)(=O)N2C)cc1 | -2 | -17 | 8 | 3 | /
CCOC(=O)C1CCN(C(=O)Cn2nc(CC)n3c(cc4occc43)c2=O)CC1 | 2 | 6 | -33* | 5 | /
COC(=O)CCCC(=O)N1CCCC(C(=O)c2ccccc2SC)C1 (stereo unspecified) | -5 | 0 | -20 | 3 | -8
COc1ccc(/C=C/C(=O)NC(=S)NNC(=O)c2c(-c3ccccc3)noc2C)cc1 | -10 | -2 | 6 | 3 | -21
O=C(c1ccc(CS(=O)Cc2ccc(Cl)cc2)o1)N1CCN(c2ccccn2)CC1 (stereo unspecified) | -11 | 0 | -36* | 1 | 24
O=C(Nc1ccc2c(c1)C(=O)NC2=O)c1cc(Cl)ccc1Cl | -5 | -1 | -31* | 1 | 10
COc1cc([N+](=O)[O-])cc(/C=N/NC(=O)CSc2ccccn2)c1O | 6 | -16 | -11 | -1 | -52*
O=C(NCCC1=CCCCC1)c1ccc(Cl)cc1 | -6 | / | -41* | 19 | /
Cc1cccc(C(=O)NC(=S)Nc2ccc(S(=O)(=O)N(C)c3ccccc3)cc2)c1 | 13 | -4 | 2 | 5 | -66*
Cc1cccc2sc(N(Cc3cccnc3)C(=O)CCc3ccccc3)nc12 | 6 | -20 | / | 56* | /
Cc1cc(C)c(OCC(=O)Nc2ccc3c(c2)OCO3)cc1C | 18 | 2 | 4 | 124* | 0
Cc1ccc2nc(COc3ccccc3NC(=O)c3ccccc3F)cc(=O)n2c1 | -1 | 7 | -11 | -1 | /
O=C(NNC(=S)NC1CCCCC1)c1sc2ccccc2c1Cl | -10 | -10 | 2 | 3 | -64*
COCCn1c(=O)c2c(nc3n2CCCN3CCc2ccccc2)n(C)c1=O | 1 | 102* | 14 | 1 | 14
COc1cccc(NC(=O)CCN2CCN(CCO)CC2)c1 | 0 | -16 | 5 | 0 | /
